This is part of a sample that, as a whole, favours compounds with a hit. Of some 83,000 tested, about 20% had one in any assay.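 The endpoint reported here, percent growth, reads 100 for growth as untreated, 0 for no net growth and -100 for all cells dead.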 The source made the active and inactive calls. The calls were made as follows: active = growth percent below 10; inactive = the rest.

The experiment concerns HL-60(TB) leukemia. Nature of the experiment: NCI-60 one-dose screen, 48 h (100 = growth as untreated, 0 = no growth, -100 = all killed). Particulars: 10 µM unless noted.
In the case of `N#C/C(=N\Nc1ccc(Cl)cc1)C(=O)Nc1cc(-c2ccccc2)nn1-c1ccccc1`, the growth was 27.5% (inactive).
Then `Nc1ncnc2c1N=C(c1ccc3c(c1)OCO3)CC(c1ccc(Cl)cc1)N2` (configuration not stated), with 88.1% (inactive); and `CC(C)(C)NCCC(O)c1cc(C(F)(F)F)nc2c(C(F)(F)F)cccc12` (configuration not stated), with 73.5% (inactive).
Regarding `O=C(CN1N=C(c2ccc(F)cc2)CCC1=O)Nc1nc2ccccc2s1`, the growth is 8.9% (active).
Then `COP(=O)(OC)C(c1ccc(O)cc1)(c1ccc(O)cc1)c1ccc(O)cc1`, with 93.4% (inactive); and `COc1cc(Cn2ccc3c2-c2oncc2CC3)cc(OC)c1`, with 16.6% (inactive); and `O=S(=O)(Cc1cccc2c(CS(=O)(=O)c3ccc(Cl)cc3)cccc12)c1ccc(Cl)cc1`, with 93.5% (inactive).
Then `N=C(N)c1ccc(-c2ccc(-c3cc(Cl)cc(Cl)c3)o2)nc1`, with -74.7% (active); and `COC(=O)C(O)c1ccccc1` (configuration not stated), with 109% (inactive).
Take `O=C(CS)OCC(COC(=O)CS)(COC(=O)CS)COC(=O)CS`: the growth was 67.2% (inactive).
In the case of `Cc1cccc[n+]1CCC[n+]1ccccc1C` it was 86.4% (inactive).
In the case of `COc1ncc(-c2ccc3nccc(C#CCCCCC(=O)NO)c3c2)cc1NS(=O)(=O)c1ccc(F)cc1F` it was -33.3% (active); in that of `CCCC(C(=O)OCC)C(C)OC(=O)OCC` (configuration not stated), 87.8% (inactive).
In the case of `COC(=O)CNS(=O)(=O)c1ccc2c(c1)Cc1cc(S(=O)(=O)NCC(=O)OC)ccc1-2` it was 98.5% (inactive).
For `CC(C)(C)c1nn(-c2ccccc2)c2c1COCN2Cc1ccc(Cl)cc1`, the growth was 43.5% (inactive).
On to `NC(=O)C(=O)c1ccccc1NC=O`, for which the growth is 101% (inactive).
In the case of `CC(C)C[C@H](C(=O)N[C@@H](C)C(N)=O)N1CC=CCN(O)S1(=O)=O` it was 110% [5 µM] (inactive); in that of `N#Cc1ccc(N2Cc3cc(Cl)ccc3OC3=C2C(=O)N(Cc2ccc(F)cc2)C3=O)cc1`, -57.9% (active); in that of `COc1cccc(/C=C/C(=O)c2cc3c(N)c(C(=O)Nc4cccc(Cl)c4C)sc3nc2C)c1`, 0.771% (active).
In the case of `COc1cc(NS(=O)(=O)c2ccc(N)cc2)ncn1` it was 105% (inactive); in that of `CCOC(=O)C(=CNc1ccccc1Cl)C(=O)OCC`, 86.4% (inactive).
In the case of `CCCCCCCCN(CCCCCCCC)CC(O)c1cc(Cl)ccc1OC` (configuration not stated) it was 73.4% (inactive).
For the compound `C#Cc1ccc(-n2c(/C=C/c3cc(OC)c(OC)c(OC)c3)nc3ncccc3c2=O)cc1`, the growth is 26.5% (inactive).
Then `COC(=O)[C@]12CC[C@@H](C)[C@H](C)[C@@H]1C1=CC[C@@H]3[C@@]4(C)C(C=O)=C[C@@](C)(COC(=O)/C=C/c5ccccc5)[C@@H]4[C@H](O)C[C@@]3(C)[C@]1(C)CC2`, with -13% (active); and `CC1(Cc2ccccc2)CC2=C(C(=O)O1)C(c1ccccc1)NC(=O)N2` (configuration not stated), with -25.1% (active); and `CC(=O)OC1Oc2cc(C)c(C)cc2-c2oc(=O)c(-c3cc4ccc(N(C)C)cc4oc3=O)cc21` (configuration not stated), with 25.6% (inactive).
As for `Cc1c(C(=O)N[C@@H](Cc2ccccc2)C(=O)C(=O)NCc2ccc(F)cc2)[nH]c2ccccc2c1=O`, the growth is 96.8% (inactive).
